Experimental data taken from PubChem BioAssay AID778 (Sanford-Burnham Center for Chemical Genomics, 2007).
About 20,000 (21%) of roughly 96,000 compounds were called active.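 How the source made its calls: active means CYP2C19 inhibition above a set limit at 5 µM in the primary screen (cut at about 50% in these data); inactive means the rest.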 Not all results are given here.

The compounds below were run against Cytochrome P450 2C19 (Homo sapiens) (UniProt P33261) (assay: blockers of cytochrome P450 2C19 activity – biochemical, luminescence, ADME assay, primary screen (AID 778;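 further: plate controls were negative control wells for no effect and 2.5 mM tranylcypromine positive control for full effect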)). Conditions: CYP2C19 Supersomes, luciferin-H EGE luminescence, 30 min; at 5 µM; active compounds read high.
Sequence of Cytochrome P450 2C19 (Homo sapiens) (P33261 whole entry, looked up): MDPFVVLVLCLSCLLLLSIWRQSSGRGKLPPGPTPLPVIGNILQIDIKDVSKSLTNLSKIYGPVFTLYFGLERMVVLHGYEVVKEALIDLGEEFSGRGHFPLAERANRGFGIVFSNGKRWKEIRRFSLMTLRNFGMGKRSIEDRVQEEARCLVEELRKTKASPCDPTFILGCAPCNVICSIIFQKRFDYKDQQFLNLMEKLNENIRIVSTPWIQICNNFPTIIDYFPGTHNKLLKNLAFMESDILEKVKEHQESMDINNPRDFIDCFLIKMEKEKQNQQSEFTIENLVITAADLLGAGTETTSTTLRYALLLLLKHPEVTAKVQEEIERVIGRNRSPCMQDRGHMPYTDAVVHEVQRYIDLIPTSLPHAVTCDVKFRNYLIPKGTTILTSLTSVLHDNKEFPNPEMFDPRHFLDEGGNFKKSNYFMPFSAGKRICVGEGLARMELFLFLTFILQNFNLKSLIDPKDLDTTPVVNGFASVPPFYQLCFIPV

Compound | inhibition
CCN(CC)c1ccc(C2C3CCCCC3(O)CCN2CC(=O)Nc2ccccc2)cc1 (configuration not stated) | 21.9% (inactive)
Cc1ccsc1-c1nc(CSCC(=O)NCCN2CCCC2)c(C)o1 | 1.6% (inactive)
O=C(Nc1ccc2c(c1)OCCO2)c1cnccn1 | 14.5% (inactive)
COc1ccc(NC(=O)c2c(C)oc3c2CCCC3)cc1 | 24.5% (inactive)
CCCc1ccc(OCc2ccc(C(=O)N/N=C/c3cccc([N+](=O)[O-])c3)o2)c(OC)c1 | -4.7% (inactive)
O=C1Cc2ccccc2Sc2ccc(Cl)cc21 | 58.3% (active)
CCOc1ccc(NC(=O)Nc2cc(C)on2)cc1 | 22.7% (inactive)
CC(=O)Nc1cccc(-c2cnc3ccccc3n2)c1 | 14.9% (inactive)
CN(C)c1ccc(/C=C2\NC(=S)N(Cc3ccccc3)C2=O)cc1 | 57.6% (active)
Cc1cccc(NC(=O)CN2CCCN(S(=O)(=O)c3ccc(Br)s3)CC2)c1 | 67.4% (active)
CC1Cc2ccccc2N1C(=O)CSc1nc2ccccc2o1 (configuration not stated) | 76.8% (active)
Cn1ncc(Br)c1C(=O)NCc1cccs1 | 11.1% (inactive)
Cc1nnc(SCC(=O)NCc2ccccc2)s1 | -3.1% (inactive)
COc1cccc(OCC(O)CN2CCN(CCO)CC2)c1 (configuration not stated) | -11.7% (inactive)
Cc1cccc(N2CC(C)Cn3c2nc2c3c(=O)n(CC(=O)OCc3ccccc3)c(=O)n2C)c1 (configuration not stated) | 66.5% (active)
C=CCn1c(=S)[nH]c2nc3c(cc2c1=O)COC(C)(C)C3 | 41.9% (inactive)
Cc1nc2ccccc2c(-c2ccccc2)c1C(=O)c1ccccc1 | 12% (inactive)
Cc1cc(=O)oc2ccc(OCC(=O)O)cc12 | 3.3% (inactive)
CCn1c(Cc2ccccc2)nnc1SCc1nc2ccccc2c(=O)[nH]1 | 70.3% (active)
O=C(CSc1nc2ccccc2o1)N1c2ccccc2Sc2ccc(Cl)cc21 | 36.4% (inactive)
COc1ccc(Cl)cc1NC(=O)C1CC(=O)N(c2ccc(F)cc2)C1 (configuration not stated) | 74.3% (active)
O=C(c1cn(-c2ccccc2)nc1-c1cccnc1)N1CCCCC1 | 40.6% (inactive)
O=C(NCc1ccccn1)c1ccc2nc(-c3ccco3)c(-c3ccco3)nc2c1 | 43.6% (inactive)
CC(Oc1ccc2ccccc2c1)C(=O)NNC(=S)NC(=O)c1ccco1 (configuration not stated) | 56.8% (active)
COc1ccccc1-c1nnc(SCC(=O)Nc2cc(C)on2)o1 | -7.2% (inactive)

Compound | inhibition
CCOC(=O)CSc1nc2c(c(=O)n(Cc3ccccc3Cl)c(=O)n2C)n1C | -6% (inactive)
COc1cc(Br)cc(/C=N/c2ncn[nH]2)c1O | 0.3% (inactive)
c1ccc2c(CNn3cnnc3)cccc2c1 | 26.1% (inactive)
O=C(NCc1ccco1)c1nc2ncccn2n1 | -0.7% (inactive)
CC1=CC(=O)C=CC1(C)C(Cl)(Cl)Cl (configuration not stated) | 9.4% (inactive)
CCC(=O)c1cc2c(cc1NC(=O)c1cccs1)OCCO2 | -6.1% (inactive)
COc1ccccc1N1CCN(C(=O)CSc2nnc(-c3ccoc3C)o2)CC1 | 17.4% (inactive)
OC(C#CCN1CCOCC1)(c1ccccc1)C1CCCCC1 (configuration not stated) | 36.7% (inactive)
CCOC(=O)c1ccc(-n2c(C)nc3c(cnn3-c3ccccc3C)c2=O)cc1 | -20.1% (inactive)
O=C(NC(c1ccccc1)c1ccccc1)N1CCN(CCO)CC1 | 3.6% (inactive)
CCOC(=O)CSc1nnc(CNC(=O)Cc2ccccc2)n1-c1ccccc1OC | 8.2% (inactive)
O=C(O)CSCc1nc2ccccc2s1 | -10.2% (inactive)
O=C(OCC(=O)c1cccs1)C1=COCCO1 | 2.6% (inactive)
Fc1ccc(Br)cc1/C=N/n1cnnc1 | 13.9% (inactive)
CCOC(=O)c1c(NC(=S)Nc2ccccc2)sc2c1CCN(C)C2 | 26.5% (inactive)
COc1ccccc1N=C1SC(C)CN1C(=O)C1CCC1 (configuration not stated) | -1.1% (inactive)
Cc1nnsc1S(=O)(=O)Cc1ccccc1Cl | 56.2% (active)
COc1ccc(N2CCN(CCNC(=O)c3nnc(Cc4c(F)cccc4Cl)o3)CC2)cc1 | 77.3% (active)
COC(=O)[C@H](CCSC)NC(=O)Nc1ccc(OC)cc1 | 38% (inactive)
CCCN1C(=O)C(NC(C)=O)c2cc(OC)ccc21 (configuration not stated) | -12.9% (inactive)
O=C(CSc1nnc(-c2cccnc2)n1Cc1ccco1)c1ccc(Cl)c(Cl)c1 | 79.7% (active)
CCn1c(SC)nc(O)c(C(c2ccc(OC)c(O)c2)c2c(O)nc(SC)n(CC)c2=O)c1=O | -2.9% (inactive)
CCOC(=O)c1cccc(NC(=O)CCn2nnc3ccccc32)c1 | 23.3% (inactive)
CCOC(=O)N1CCC(NC(=O)c2cnn3ccccc23)CC1 | 5.9% (inactive)
CC1(C)C2CCC1(C)C(OC(=O)CCn1ccnc1)C2 (configuration not stated) | 99.5% (active)

Compound | inhibition
CCc1ccccc1N(CC(=O)N1CCN(c2ccccc2F)CC1)S(C)(=O)=O | -6.6% (inactive)
Cc1c(CN2CCC(C)CC2)c(=O)n(-c2ccccc2)n1C | -0.1% (inactive)
Cc1csc(NC(=O)NC2(C(F)(F)F)Oc3ccccc3O2)n1 | -13.3% (inactive)
CCN1C(=O)/C(=C2/Sc3ccccc3N2CCCS(=O)(=O)O)SC1=S | 0% (inactive)
Cc1nnc(SCC(=O)Nc2ncc3c(n2)CC(C)(C)CC3=O)s1 | 1.5% (inactive)
c1ccc(COc2nsnc2N2CCOCC2)cc1 | 98.5% (active)
Cc1cccc(NC(=O)C2CCCN2S(=O)(=O)c2ccc(F)cc2)c1C (configuration not stated) | 16.2% (inactive)
Cc1ccc(C)n1C(Cc1ccccc1)C(=O)O (configuration not stated) | 8.1% (inactive)
O=C(O)c1ccccc1-c1ccccc1C(=O)Nc1cccc2ccccc12 | 0.9% (inactive)
CC(=O)Nc1ccc(N2C(=O)CCC2=O)cc1C | 9.8% (inactive)
CC(C)(C)NC(=O)c1cc(NC(=O)c2ccco2)cc(NC(=O)c2ccco2)c1 | 20.8% (inactive)
CCOc1c(OC)cc(C2C(C#N)=C(N)Oc3n[nH]c(-c4ccncc4)c32)cc1OC (configuration not stated) | -7% (inactive)
CCOCCCNC(=O)Cc1cc(=O)[nH]c(=O)[nH]1 | -18.9% (inactive)
Cn1c(C(=O)NCCN2CCc3ccccc3C2)cc2c(=O)[nH]c3ccccc3c21 | 14.8% (inactive)
Cc1cc(NC(=O)CN2CCC(O)(c3cccc(F)c3)CC2)no1 | 34.5% (inactive)
CCC(=O)Nc1nc2ccccc2n1Cc1ccccc1C | 49.7% (inactive)
COCCCNC(=O)CN1CCN(Cc2ccccc2Cl)C1=O | -10.8% (inactive)
O=C(NCc1ccco1)C1CCCN(S(=O)(=O)c2ccccc2)C1 (configuration not stated) | 40.8% (inactive)
Cc1ccc(CNC(=O)C2CC(c3ccccc3[N+](=O)[O-])=NO2)o1 (configuration not stated) | 61.7% (active)
CCN(CC)CCNC(=O)CCCCCn1c(=O)[nH]c2cc(C(=O)OC)ccc2c1=O | 0% (inactive)
Cc1nn2c(c1-c1ccccc1)N=C(c1ccco1)CC2c1ccccc1 (configuration not stated) | 66.2% (active)
Cc1cc(N2CCN(S(=O)(=O)c3ccc(C)c(C)c3)CC2)c2ccccc2n1 | 95.8% (active)
CSC1=N/C(=C\C=C\c2cccs2)C(=O)S1 | -11% (inactive)
CC(C)(C)c1ccc(OC2=CS(=O)(=O)c3ccccc32)cc1 | 65.2% (active)
O=C(Nc1ccccc1Cl)N1CCN(c2ccc3nncn3n2)CC1 | 24.1% (inactive)

Compound | inhibition
c1ccc2[nH]c(NCCN3CCOCC3)nc2c1 | 7.5% (inactive)
CC(=O)Nc1cccc(/C(C)=N/NC(=O)c2ccccc2Cl)c1 | 10.9% (inactive)
Cc1ccc(N(Cc2ccc(C(=O)Nc3ccccc3C(=O)NCc3ccco3)cc2)S(C)(=O)=O)cc1C | 87.7% (active)
O=C(NC1CCCC1)c1ccc(Br)s1 | 71.3% (active)
Cc1ccc(C)c(N2CCN(S(=O)(=O)c3ccc4c(c3)oc(=O)n4C)CC2)c1 | 4.3% (inactive)
C=C(C)CSc1nnc(-c2ccc(C)cc2)n1N | 17% (inactive)
O=c1[nH]c2ccccc2n2c(-c3ccccc3)nnc12 | 32.6% (inactive)
CCOc1ccc(NC(=O)N2CC=C(n3c(=O)[nH]c4ccccc43)CC2)cc1 | 11.1% (inactive)
Cc1cccc(C)c1-n1c(C)cc(/C=C2\C(=O)NN(c3ccccc3)C2=O)c1C | 36.4% (inactive)
CCC(=O)N(C)C(c1ccccc1Cl)c1nnnn1-c1c(C)cccc1C (configuration not stated) | 11.1% (inactive)
Cc1cc(C(=O)CC#N)c(C)n1CC(F)(F)F | 17% (inactive)
COc1ccc(C(=O)CSc2nccc(=O)[nH]2)cc1 | -4% (inactive)
Cc1n[nH]c(C)c1S(=O)(=O)N1CCCC(C(=O)NCC2COc3ccccc3O2)C1 (configuration not stated) | 15.3% (inactive)
O=C(Nc1nnc(-c2ccc(Cl)cc2)o1)c1ccccc1Br | 6.2% (inactive)
CCn1c(SCC(=O)Nc2ccc(S(=O)(=O)Nc3onc(C)c3C)cc2)nnc1-c1ccccc1 | 16.5% (inactive)
CCC(=O)Nc1cccc(NC(=O)CSc2nnc(-c3ccc(NS(C)(=O)=O)cc3)n2C)c1 | 23.6% (inactive)
O=C(Nc1ccc(S(=O)(=O)N2CCCC2)cc1Cl)C1=COCCO1 | 16.2% (inactive)
FC(F)Oc1ccccc1C1CC(c2ccc(Br)s2)Nc2ncnn21 (configuration not stated) | 98.5% (active)
CC1CCCN(c2ccc(C(=O)NCCc3ccccc3)cn2)C1 (configuration not stated) | 60.7% (active)
COc1ccccc1-c1nc(C#N)c(N2CCC(C(N)=O)CC2)o1 | -9.9% (inactive)
Cc1c2cn[nH]c(=O)c2c(C)n1Cc1ccc(F)cc1 | 48.3% (inactive)
O=[N+]([O-])c1ccc(N2CCN(S(=O)(=O)c3ccc4ccccc4c3)CC2)cc1NCc1ccco1 | 19.1% (inactive)
